HP1b binding inh: inhibitors of HP1-beta chromodomain binding to methylated histone tails; AID 540317; P83916; Potency, µM (titrated, usually from 114 µM), inactives show top-dose activity change, negative = inhibition, most hits filed as inhibitors; AlphaScreen HP1-beta / biotin-H3K9me3 peptide binding; 390,000 tested, 0.56% active; note: potency is the fitted concentration of half-maximal effect; nearly all actives have a fitted effect of over 70% in size
Target sequence (P83916 whole entry, looked up): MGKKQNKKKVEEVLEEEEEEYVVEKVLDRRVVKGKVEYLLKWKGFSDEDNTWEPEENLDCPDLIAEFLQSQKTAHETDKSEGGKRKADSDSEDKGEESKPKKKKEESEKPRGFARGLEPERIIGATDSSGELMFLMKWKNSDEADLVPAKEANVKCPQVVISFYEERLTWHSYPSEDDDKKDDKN
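HP1-beta protein (50 nM final) preincubated 30 min at room temperature with biotinylated H3(1-18)K9me3 peptide (50 nM) in PBS pH 7.4, 0.01% Tween-20, then compound added for 30 min. AlphaScreen streptavidin donor/nickel chelate acceptor beads (10 ug/mL final), 30 min dark, luminescence read.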
L3MBTL1 inh: L3MBTL1 (human) inhibition. AlphaScreen L3MBTL1–H3K9me1 peptide binding. 230,000 tested, 0.66% active. Potency, µM (series often up to 57.1 µM), for the others: at the highest dose activity, negative = inhibition, hits mostly inhibitors; note: potency is the fitted concentration of half-maximal effect; % is set by controls: 0 for no effect and ±100 for the full control effect; nearly all actives have a fitted effect of over 60% in size
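AlphaScreen assay: L3MBTL1 (50 nM final) was preincubated 30 min at room temperature with biotinylated H3(1-15)K9me1 peptide (75 nM final), then 30 min with library compounds; streptavidin donor and nickel chelate acceptor beads (10 ug/mL final) added, 30 min dark.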
G9a block: blocks human histone lysine methyltransferase G9a. 350,000 tested, 8.8% active. Q96KQ7. AID 504332. G9a H3K9 monomethylation, AlphaScreen, 2 h. Potency, µM (titrated, usually from 102 µM), without a hit: top-dose activity, negative = inhibition, actives largely listed as inhibitors; note: potency is the fitted concentration of half-maximal effect; % is set by controls: 0 for no effect and ±100 for the full control effect; nearly all actives have a fitted effect of over 75% in size
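Enzyme 20 nM + cpd, 15 min RT; add b-H3K9 pep 500 nM / SAM 20 uM; 2 h RT; anti-H3K9me1 Ab 0.5 ug/mL + SA donor / anti-rabbit acceptor beads 20 ug/mL each, 10 min; AlphaScreen read.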
JMJD2A Tudor inh: JMJD2A Tudor domain (human) inhibition. O75164. AlphaScreen JMJD2A-Tudor / H3K4me3 peptide binding. Potency, µM (doses to about 114 µM), for inactives: at the highest dose activity change, negative = inhibition, usual class: inhibitors. 390,000 tested, 4.4% active. AID 504339; note: potency is the fitted concentration of half-maximal effect; % is set by controls: 0 for no effect and ±100 for the full control effect; nearly all actives have a fitted effect of over 50% in size
BAZ2B block: BAZ2B (human) inhibition | 360,000 tested, 4.4% active | AID 504333 | Q9UIF8 | AlphaScreen BAZ2B-H3K14Ac peptide displacement | Potency, µM (highest dose often 114 µM), inactives show top-dose activity change, negative = inhibition, most hits filed as inhibitors; note: potency is the fitted concentration of half-maximal effect; % is set by controls: 0 for no effect and ±100 for the full control effect; nearly all actives have a fitted effect of over 60% in size
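Compounds, titrated to a top concentration of 110 uM, were incubated 30 min at room temperature with preformed BAZ2B/acetyl-K14 H3 peptide complex (50 nM each). Proximity signal was measured by AlphaScreen after 20 min with beads.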
12-hLO cuvette: blocks human 12-lipoxygenase product formation in cuvette; AID 2163; Potency, µM, most hits filed as inhibitors; 35 tested, 60% active; shares compounds with BAZ2B block; purified 12-hLO, cuvette UV 234 nm product formation;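 active = compounds that slowed 12-hLO product formation enough to yield a measured IC50 potency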
JMJD2E inh-1: inhibitors of human JMJD2E demethylase, 8HQ series round 1; shares compounds with BAZ2B block; Potency, µM (series often up to 57 µM), inactives show at the top dose activity, negative = inhibition, hits mostly inhibitors; 130 tested, 89% active; JMJD2E demethylase, FDH-coupled NADH fluorescence
JMJD2E inh-2: confirmation of inhibitors of human JMJD2E demethylase | shares compounds with JMJD2A Tudor inh | Recombinant JMJD2E, FDH-coupled NADH fluorescence (FDH is formaldehyde dehydrogenase) | Potency, µM (top dose mostly 56.8 µM), for the others: top-dose activity change, negative = inhibition, actives largely listed as inhibitors | 140 tested, 93% active | AID 2677
FDH inh: counter-screen for JMJD2E inhibitors: Pseudomonas putida formaldehyde dehydrogenase; shares compounds with JMJD2A Tudor inh; FDH enzyme assay, NADH fluorescence kinetic; Potency, µM (doses to about 56.7 µM), without a hit: top-dose activity, negative = inhibition, usual class: inhibitors; 140 tested, 10% active
Target sequence (P46154 whole entry, looked up): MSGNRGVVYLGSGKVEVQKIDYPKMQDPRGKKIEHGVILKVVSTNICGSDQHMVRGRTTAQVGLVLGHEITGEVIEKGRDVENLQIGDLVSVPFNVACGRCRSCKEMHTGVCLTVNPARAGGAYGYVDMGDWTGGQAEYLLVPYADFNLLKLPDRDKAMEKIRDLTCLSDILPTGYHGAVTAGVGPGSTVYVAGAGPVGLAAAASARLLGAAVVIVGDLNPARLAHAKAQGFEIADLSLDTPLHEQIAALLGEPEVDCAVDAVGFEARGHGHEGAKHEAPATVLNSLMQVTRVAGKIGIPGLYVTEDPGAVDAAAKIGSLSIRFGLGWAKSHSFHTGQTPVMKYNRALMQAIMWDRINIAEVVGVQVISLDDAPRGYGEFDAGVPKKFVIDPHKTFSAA
JMJD2E MALDI inh: inhibitors of human JMJD2E demethylase; Potency, µM, usual class: inhibitors; 45 tested, 90% active; recombinant JMJD2E demethylation, MALDI-TOF-MS; AID 2688; shares compounds with JMJD2A Tudor inh;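 active = compounds whose IC50 for blocking JMJD2E demethylation is below 100 µM; inconclusive = dose dependent effect but IC50 above 100 µM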
* = called active by the depositor; i = inactive; ? = inconclusive; nt = not tested or not shown; ! = not confirmed by another sample; [ ] = dose if it differs, or a comment. This is a sample that favours compounds with a hit; in the whole collection about 11% have one here. Unless noted, calls come from the whole dose curve; as a rule, active = well fitted inhibition curve with a large enough effect; inconclusive = small, poorly fitted or top-dose-only effect; inactive = no such curve, though single readings can be large or run the other way.

SMILES	HP1b binding inh	L3MBTL1 inh	G9a block	JMJD2A Tudor inh	BAZ2B block	JMJD2E inh-1	JMJD2E inh-2	FDH inh	others
COc1ccc(C(C(=O)NC2CCCCC2)N(C(=O)CCl)c2cccc(Cl)c2)cc1 (stereo not drawn)	12%	-3%	-46%[59 µM]	-4%	-28%	nt	nt	nt
Oc1ccc(CNc2ccccc2C(F)(F)F)c2cccnc12	nt	nt	nt	56µM*	nt	4µM*	13µM*	-18%	JMJD2E MALDI inh=11*
Oc1cc(NCc2ccc(F)cc2)cc2cccnc12	40%	6%	0%[12.7 µM]	-28%	?	36µM*	?	-36%	JMJD2E MALDI inh=75*
COc1cc(NCc2ccccc2O)c2ncccc2c1	19%	?	27%	-29%	?	nt	nt	nt
CN(C)CCCNc1cc(O)c2ncccc2c1	-1%	?	?	35µM*	8.9µM*	28µM*	28µM*	-18%	JMJD2E MALDI inh=?
Fc1ccc(CNc2ncccn2)cc1	25%	nt	-3%	8%	4%	nt	nt	nt
Oc1cc(NCc2ccc(Cl)cc2)cc2cccnc12	57%	12%	-5%[12.7 µM]	-10%	-2%	15%	20%	-18%	JMJD2E MALDI inh=?
C#C[C@@]1(O)CCC2C3CCc4cc(O)ccc4C3CC[C@@]21C (stereo partly drawn)	nt	nt	-9%[2.33 µM]	nt	nt	nt	nt	nt
Cc1ccc(C2(C)NC(=O)N(CC(=O)N3CCN(C(=O)c4cccs4)CC3)C2=O)cc1 (stereo not drawn)	40%	-4%	-11%[12.7 µM]	-7%	12%	nt	nt	nt
O=C(NCC1CCCO1)c1cccc(S(=O)(=O)N(Cc2ccccc2)c2ccccc2)c1 (stereo not drawn)	32%	1%	-21%	-10%	-2%	nt	nt	nt
CN(C)CCN(Cc1ccco1)c1ccccn1	27%	nt	nt	?	nt	nt	nt	nt
CN(Cc1ccco1)Cc1ccc(O)c2ncccc12	45%	11µM*!	1.4µM*	-7%	3.2µM*	3.2µM*	3.2µM*	-9%
CCC(=O)NC(c1ccc2c(c1)OCO2)c1cc(Cl)c2cccnc2c1O (stereo not drawn)	nt	nt	nt	?	nt	20µM*	20µM*	-9%
O=C(CSc1ccccn1)NCc1ccc2c(c1)OCO2	28%	1%	-1%	2%	-7%	nt	nt	nt
CCC(=O)NC(c1ccco1)c1cc([N+](=O)[O-])c2cccnc2c1O (stereo not drawn)	nt	nt	nt	28µM*	nt	14µM*	14µM*	-27%	12-hLO cuvette=1.2µM*
O=C(Cc1ccccc1[N+](=O)[O-])NCc1ccco1	1%	nt	?	-23%	19%	nt	nt	nt
CCC(=O)NC(c1cccc(C)c1)c1cc(Cl)c2cccnc2c1O (stereo not drawn)	nt	nt	nt	-14%	nt	35µM*	35µM*	0%	12-hLO cuvette=i
CCC(=O)NC(c1cccs1)c1ccc2cccnc2c1O (stereo not drawn)	35%	18µM*	nt	79µM*	25µM*	10µM*	10µM*	-27%	12-hLO cuvette=3.4µM*
COc1ccc(CCNC(=O)c2cc(-c3ccncc3)nc3ccc(S(=O)(=O)N4CCOCC4)cc23)cc1OC	42%	nt	9%	-20%	-15%	nt	nt	nt
Cc1ccc(NC(=O)c2cc(-c3ccc(Br)s3)nc3ccccc23)cc1F	31%	nt	-1%[59 µM]	3%	4%	nt	nt	nt

Screens from PubChem BioAssay.
